uPA generation = qHTS for Inhibitors of Cell Surface uPA Generation. cell surface uPA generation assay, qHTS. Potency, µM (series often up to 38.3 µM), hits mostly inhibitors. actives 0.31% (n = 330,000). AID 540303, 2011; active = well fitted inhibition curve with a large enough effect; inconclusive = small, poorly fitted or top-dose-only effect; inactive = no such curve, though single readings can be large or run the other way; tested in mouse RAW 264.7 cells; note: nearly all actives have a fitted effect of over 55% in size
MmCpn inh = Inhibitors of TCP-1 ring complex (TRiC) of Methanococcus maripaludis (MmCpn): qHTS; Chaperonin Mm-Cpn (Methanococcus maripaludis); purified Mm-Cpn ATPase, ADP Transcreener TR-FRET; Potency, µM (series often up to 76.9 µM), most hits filed as inhibitors; actives 0.031% (n = 330,000); AID 504842, 2011; note: nearly all actives have a fitted effect of over 80% in size
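TR-FRET (320 nm excitation; 590 and 665 nm emission) reports ADP made from 10 uM ATP by 25 nM enzyme; compounds were preincubated 10 min, reaction run 30 min, both at 37°C.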
GLP-1R inv ag = qHTS of GLP-1 Receptor Inverse Agonists (Inhibition Mode); HEK293 GLP-1R CRE-luciferase, luminescence, 24 h; GLP-1R form is constitutively active; Potency, µM (titrated, usually from 38.3 µM), most hits filed as inhibitors; actives 1.6% (n = 410,000); AID 624417, 2012; note: nearly all actives have a fitted effect of over 55% in size
Target sequence (P43220 whole entry, looked up): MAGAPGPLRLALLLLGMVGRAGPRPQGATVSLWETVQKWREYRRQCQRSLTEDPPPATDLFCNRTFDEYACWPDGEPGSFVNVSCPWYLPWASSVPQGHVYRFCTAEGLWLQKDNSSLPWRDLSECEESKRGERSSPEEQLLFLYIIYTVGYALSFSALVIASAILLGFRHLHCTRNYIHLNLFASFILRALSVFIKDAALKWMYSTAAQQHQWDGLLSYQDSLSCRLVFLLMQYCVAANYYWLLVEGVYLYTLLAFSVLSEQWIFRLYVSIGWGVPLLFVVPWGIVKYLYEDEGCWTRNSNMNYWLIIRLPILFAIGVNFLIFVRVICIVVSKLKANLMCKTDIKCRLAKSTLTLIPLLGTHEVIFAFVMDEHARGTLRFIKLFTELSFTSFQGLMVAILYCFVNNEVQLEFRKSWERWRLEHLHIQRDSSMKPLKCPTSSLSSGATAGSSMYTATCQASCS
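HEK293 cells stably co-expressing a cAMP-responsive luciferase reporter and constitutively active GLP-1R were seeded, incubated 12 h, then exposed to compounds for 24 h at 37 C. Luminescence was read 12 min after detection reagent; inverse agonists lower signal.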
CCT modulator = High-Throughput Screening for Modulators of Cytosolic Chaperonin Activity; purified chaperonin ATPase assay, HTRF ADP detection, 30 min; activity change, % (test concentration not listed), hits read low; AID 651819, 2012; actives 0.3% (n = 360,000); in the data active = activity change below about -30%
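We incubate TRiC, 40 or 20 nM final, with library compounds at 76 uM and 10 uM ATP for 30 min at 37 °C. ADP formed is detected with Transcreener HTRF reagents after 30 min at room temperature.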
HEK293 tox = qHTS of GLP-1 Receptor Inverse Agonists: Cytotox Screen | HEK293 cAMP-luciferase reporter cells, luminescence, 24 h | Potency, µM (series often up to 38.3 µM), usual class: inhibitors | actives 0.13% (n = 410,000) | AID 624418, 2012;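 note: loss of luciferase light is scored as toxicity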
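To flag toxic compounds, the library was rerun on cells for 24 hr at 37 deg C and 5% CO2. Viability-linked luminescence was captured 12 min after adding luciferase detection reagent.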
GLP-1R agonist = qHTS of GLP-1 Receptor Agonists. actives 0.007% (n = 380,000). AID 624172, 2012. Potency, µM (series often up to 45.6 µM), actives largely listed as activators. HEK293 GLP-1R CRE-luciferase, luminescence, 4-6 h; cells express a hypersensitive GLP-1R form
Hits are given with their value; 0 = inactive; ? = inconclusive; - = not tested or not shown. This is a sample that favours compounds with a hit; in the whole collection about 2.2% have one here. Unless noted, calls come from the whole dose curve; as a rule, active = well fitted curve in the direction sought with a large enough effect; inconclusive = small, poorly fitted or top-dose-only effect, or another doubt; inactive = no such curve, though single readings can be large; an effect the other way counts as inactive or inconclusive.

SMILES	uPA generation	MmCpn inh	GLP-1R inv ag	CCT modulator	HEK293 tox	GLP-1R agonist
O=C(Nc1nc(-c2ccc(F)c(F)c2)cs1)c1cc([N+](=O)[O-])ccc1N1CCOCC1	0	0	0	0	0	0
COC(=O)c1[nH]c2cc(OC)ccc2c1NC(=O)CCN1CCN(c2ccccc2)CC1	0	0	0	0	0	0
CCNC(=S)N/N=C1\CCCCc2ccccc21	0	0	3.5µM	0	4µM	0
c1ccc(CNc2nc(N3CCN(Cc4ccccc4)CC3)nc3ccccc23)cc1	0	0	4µM	0	0	0
O=C(CCl)N1CCN(S(=O)(=O)c2ccc3ccccc3c2)CC1	0	0	10µM	0	?	0
CN(C)CCCN(C(=O)C1=COCCO1)c1nc2ccc(Br)cc2s1	0	0	2µM	0	?	0
O=C1C2C3C=CC(C3)C2C(=O)N1c1ccc(N2CCN(c3ccccn3)CC2)c([N+](=O)[O-])c1 (stereo not drawn)	0	0	2.8µM	0	0	0
COc1cccc(CN(C)Cc2nc(Cc3ccccc3Cl)no2)c1	0	0	?	0	0	0
COC(=O)c1sc2cccc(F)c2c1S(=O)(=O)N1CCN(c2cccc(C)c2)C(C)C1 (stereo not drawn)	-	-	?	-	0	-
CSC(=Nc1ccccc1)N=C(SCc1ccccc1)N(C)C	0	-	3.5µM	0	5.6µM	0
Cc1cc(C)c(S(=O)(=O)N2CCN(S(=O)(=O)N3CCC(C)CC3)CC2)c(C)c1	0	0	0	-49	0	0
C(=C\c1ccc2ccccc2n1)/c1ccccc1	5.6µM	0	10µM	0	0	0
COCCn1c(C)cc(C(=O)COC(=O)c2cc3c(s2)CCC3)c1C	0	0	?	0	0	0
O=C(Nc1cccc(C(F)(F)F)c1)c1ccc2snnc2c1	-	-	0	-	0	0
CC(C)C[C@H](NC(=O)c1[nH]cnc1C(=O)N[C@@H](C)c1ccccc1)C(=O)OC(C)(C)C	?	-	10µM	0	?	0
COCCNC(=S)NCc1ccc2[nH]c3c(c2c1)CCCC3	0	0	?	0	0	0
CC(=O)O[C@]1(C(=O)CO)[C@@H](C)C[C@H]2[C@@H]3CCC4=CC(=O)C=C[C@]4(C)[C@@]3(F)[C@@H](O)C[C@]21C	-	-	-	-	-	0
O=C(O)[C@@H](O)[C@@H](O)[C@@H](O[C@H]1O[C@@H](CO)[C@@H](O)[C@@H](O)[C@@H]1O)[C@@H](O)CO	-	-	-	-	-	0
CCCN(CC(=O)Nc1ccccc1OC)C(=O)c1ccc2[nH]c3c(c2c1)CC(C)CC3 (stereo not drawn)	0	0	10µM	0	0	0
COc1ccc(/C=C\c2onc(C)c2S(=O)(=O)N2CCC(C(=O)Nc3ccc(C)cc3C)CC2)cc1	-	-	0	-	0	-
CCN(CC)CCCNC(=O)C(C)Sc1nc(-c2ccccc2)cc(C(F)(F)F)n1 (stereo not drawn)	0	0	2.8µM	0	0	0
COc1cc(CNc2ccc(CNc3ncn[nH]3)cc2)ccc1OCc1ccccc1	0	0	2µM	0	0	0
COc1ccc(Cn2c(O)c(C=Nc3ccc(O)cc3)c3ccccc3c2=O)cc1	0	0	8.9µM	0	0	0
COc1ccccc1C1CC(c2c(-c3ccccc3)c3cc(Cl)ccc3[nH]c2=O)=NN1S(C)(=O)=O (stereo not drawn)	0	0	10µM	0	0	0
Cc1cccc(CCNC(=O)Cn2ncc3c(=O)oc4ccccc4c32)c1	-	-	0	-	0	0
OCCCn1c(-c2ccccc2)csc1=Nc1ccccc1	0	0	11µM	0	0	0
COc1cc(C(C[N+](=O)[O-])c2c(N)n(C)c(=O)n(C)c2=O)ccc1O (stereo not drawn)	0	0	0	0	0	0
CC(C)(C)OC(=O)N(CCc1ccccc1)Cc1ccccc1OCc1cccc(NC(=O)C2CC2)c1	0	-	?	0	0	0

Source: PubChem (National Center for Advancing Translational Sciences (NCATS))
